The labels stand for the following.
T1: RBFOX1 RRM (Homo sapiens, UniProt Q9NWB1 109-208)
T1 sequence: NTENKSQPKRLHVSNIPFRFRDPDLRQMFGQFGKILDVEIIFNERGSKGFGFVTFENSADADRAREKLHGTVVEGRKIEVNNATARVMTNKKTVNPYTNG

B1: GGGUACA (DNA:RNA)
RNA: GGGAGACCGGAAUUCAGAUUGUCCGGGUACAUUAAAUCCCGUCGUAGCCACCA
DNA 1: CAATCTGAATTCCGGTCTCCC
DNA 2: TGGTGGCTACGACGGGATT
B2: GUUCUUU (DNA:RNA)
RNA: B1 RNA with G26U, G27U, U28C, A29U, C30U, A31U
DNA 1: CAATCTGAATTCCGGTCTCCC
DNA 2: TGGTGGCTACGACGGGATT
B3: UCUUAUA (DNA:RNA)
RNA: B1 RNA with G25U, G26C, G27U, C30U
DNA 1: CAATCTGAATTCCGGTCTCCC
DNA 2: TGGTGGCTACGACGGGATT
B4: UAGUUAU (DNA:RNA)
RNA: B1 RNA with G25U, G26A, A29U, C30A, A31U
DNA 1: CAATCTGAATTCCGGTCTCCC
DNA 2: TGGTGGCTACGACGGGATT
B5: CCUCUCC (DNA:RNA)
RNA: B1 RNA with G25C, G26C, G27U, U28C, A29U, A31C
DNA 1: CAATCTGAATTCCGGTCTCCC
DNA 2: TGGTGGCTACGACGGGATT
B6: AUAACCC (DNA:RNA)
RNA: B1 RNA with G25A, G26U, G27A, U28A, A29C, A31C
DNA 1: CAATCTGAATTCCGGTCTCCC
DNA 2: TGGTGGCTACGACGGGATT
B7: GGCGCUG (DNA:RNA)
RNA: B1 RNA with G27C, U28G, A29C, C30U, A31G
DNA 1: CAATCTGAATTCCGGTCTCCC
DNA 2: TGGTGGCTACGACGGGATT
B8: GGUGUCA (DNA:RNA)
RNA: B1 RNA with G27U, U28G, A29U
DNA 1: CAATCTGAATTCCGGTCTCCC
DNA 2: TGGTGGCTACGACGGGATT
B9: AAACCAG (DNA:RNA)
RNA: GGGAGACCGGAAUUCAGAUUGUCCAAACCAGUUAAAUCCCGUCGUAGCCACCA
DNA 1: CAATCTGAATTCCGGTCTCCC
DNA 2: TGGTGGCTACGACGGGATT
B10: AACUAGA (DNA:RNA)
RNA: B1 RNA with G25A, G26A, G27C, C30G
DNA 1: CAATCTGAATTCCGGTCTCCC
DNA 2: TGGTGGCTACGACGGGATT
B11: AUUUUUU (DNA:RNA)
RNA: B9 RNA with A26U, A27U, C28U, C29U, A30U, G31U
DNA 1: CAATCTGAATTCCGGTCTCCC
DNA 2: TGGTGGCTACGACGGGATT
B12: GGAGUGU (DNA:RNA)
RNA: B1 RNA with G27A, U28G, A29U, C30G, A31U
DNA 1: CAATCTGAATTCCGGTCTCCC
DNA 2: TGGTGGCTACGACGGGATT
B13: GGGAUUC (DNA:RNA)
RNA: B1 RNA with U28A, A29U, C30U, A31C
DNA 1: CAATCTGAATTCCGGTCTCCC
DNA 2: TGGTGGCTACGACGGGATT
B14: CGGAUUC (DNA:RNA)
RNA: B1 RNA with G25C, U28A, A29U, C30U, A31C
DNA 1: CAATCTGAATTCCGGTCTCCC
DNA 2: TGGTGGCTACGACGGGATT
B15: CGGAGUG (DNA:RNA)
RNA: B1 RNA with G25C, U28A, A29G, C30U, A31G
DNA 1: CAATCTGAATTCCGGTCTCCC
DNA 2: TGGTGGCTACGACGGGATT
B16: GGGAGUG (DNA:RNA)
RNA: B1 RNA with U28A, A29G, C30U, A31G
DNA 1: CAATCTGAATTCCGGTCTCCC
DNA 2: TGGTGGCTACGACGGGATT
B17: GGAAUUC (DNA:RNA)
RNA: B1 RNA with G27A, U28A, A29U, C30U, A31C
DNA 1: CAATCTGAATTCCGGTCTCCC
DNA 2: TGGTGGCTACGACGGGATT
B18: AGUAUUG (DNA:RNA)
RNA: B9 RNA with A26G, A27U, C28A, C29U, A30U
DNA 1: CAATCTGAATTCCGGTCTCCC
DNA 2: TGGTGGCTACGACGGGATT
B19: GCGUCGG (DNA:RNA)
RNA: B1 RNA with G26C, A29C, C30G, A31G
DNA 1: CAATCTGAATTCCGGTCTCCC
DNA 2: TGGTGGCTACGACGGGATT
B20: CGGCUAU (DNA:RNA)
RNA: B9 RNA with A25C, A26G, A27G, C29U, G31U
DNA 1: CAATCTGAATTCCGGTCTCCC
DNA 2: TGGTGGCTACGACGGGATT

Residue numbers refer to the chain shown, from its start. Whole data set: some 16,000 sequences, median “ka relative to ugcaugu” near 0.0091, cut for the highest 2% near 0.032. The sample holds the highest values, similar sequences and a random draw of the others, so the mix is not that of the screen.

This assay concerns the target T1, RBFOX1 RRM. The assay can be described thus: EMSA; HiTS-Eq, 1 nM pool, 10 min; buffer printed only for the single-RNA assays: 10 mM Tris pH 7.5, 150 mM NaCl, 3.4 mM EDTA, 0.001% NP-40, 30 C. As to conditions: tags: His6 N-terminal (pET28a); label: 5' 32P. An outline of the steps:
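A pool of RNA with 7 randomized nucleotides, 5′-radiolabelled and with DNA-annealed flanks, was equilibrated at 1 nM for 10 min in 50 µL with purified RbFox RRM, wild type or mutant, across increasing protein concentrations. Free RNA was separated by 8% native PAGE, excised, reverse-transcribed, barcoded by PCR and sequenced. Relative association constants were obtained from read-count changes of each RNA species versus the control reaction and normalised to the cognate motif.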
For orientation: In EMSA bound probe runs differently from free probe, usually more slowly.
Turning to B1, the binding signal is 0.0112 KA relative to UGCAUGU.

On to B2, for which the binding signal was 0.0158 KA relative to UGCAUGU.

Turning to B3, the binding signal is 0.00158 KA relative to UGCAUGU.

As for B4, the binding signal is 0.00794 KA relative to UGCAUGU.

For B5, the binding signal is 0.00489 KA relative to UGCAUGU.

Consider B6, for which the binding signal was 0.00143 KA relative to UGCAUGU.

B7: the binding signal was 0.0174 KA relative to UGCAUGU.

Regarding B8, the binding signal is 0.00539 KA relative to UGCAUGU.

For B9, the binding signal is 0.000872 KA relative to UGCAUGU.

As for B10, the binding signal was 0.00203 KA relative to UGCAUGU.

On to B11, for which the binding signal was 0.007 KA relative to UGCAUGU.

With B12, the binding signal is 0.0229 KA relative to UGCAUGU.

As for B13, the binding signal is 0.044 KA relative to UGCAUGU.

As to B14, the binding signal is 0.0273 KA relative to UGCAUGU.

In the case of B15, the binding signal is 0.0283 KA relative to UGCAUGU.

Consider B16, for which the binding signal was 0.0333 KA relative to UGCAUGU.

Consider B17, for which the binding signal was 0.018 KA relative to UGCAUGU.

As to B18, the binding signal is 0.0121 KA relative to UGCAUGU.

As to B19, the binding signal was 0.0208 KA relative to UGCAUGU.

For B20, the binding signal was 0.0107 KA relative to UGCAUGU.

Values taken from publication PMC9911399, “Two distinct binding modes provide the RNA-binding protein RbFox with extraordinary sequence specificity”.
